# Data published in PubChem BioAssay AID1035475 (Broad Institute, 2014).
# Results with a measured potency or affinity are listed apart. Records with an inconclusive call do not appear. Active and inactive are the calls of the source.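 Rule for the calls: active = fluorescent signal drops by 40% or more, counted as a hit; inconclusive = no clear call, values can overlap the other calls; inactive = the rest, including any activity in the opposite direction.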
# Experiment: inhibitors of fibronectin matrix deposition, dose response, AH1F cells, Alexa488-FN fluorescence, cherry-picks (AID 1035475);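 note: AH1F fibroblasts incorporating labeled fibronectin into their extracellular matrix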
smiles,measurement,value
C=C1C(=O)O[C@@H]2C[C@@H](C)[C@@H]3C=CC(=O)[C@@]3(C)[C@@H](O)[C@H]12,outcome,inactive
